# Only some compounds are listed: those with a hit (about 4% of all), similar ones and a draw of the others.
# HIF-2a inh = HIF-2a reporter inhibitors, primary screen, luminescence, 786-0 RCC cells. 786-0 RCC cells HIF-2a reporter, luciferase luminescence, overnight. inhibition, % at 18.8 µM. actives 0.72% (n = 360,000);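 active = inhibition of the luminescence signal of 40% or more relative to plate controls, in a single-dose primary screen at 18.75 µM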
# Peg3 promoter = Peg3 promoter-driven luciferase inhibitors, primary screen, cell-based, HeLa, luciferase luminescence | HeLa PEG-Prom luciferase reporter, overnight | inhibition, % at 20 µM | actives 1.7% (n = 360,000) | AID 588405, 2011;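 active = inhibition of at least 50% at 20 µM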
# TROY signal inh = inhibitors of TROY-driven NF-kB signaling, primary screen, Q293 LMP1-TROYcd cells, NF-kB luciferase, uHTS; actives 0.98% (n = 360,000); Q293 LMP1-TROYcd NF-kB luciferase reporter, 4 h; inhibition, % at 10 µM;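 active = compounds whose plate-normalised and pattern-corrected inhibition of the luciferase reporter signal at the single screening dose is 50% or more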
# TWEAK Fn14 block = inhibitors of TWEAK-Fn14 signaling, primary screen, luciferase reporter cells, uHTS | TWEAK-stimulated Fn14 reporter cells, luciferase luminescence, 8 h | inhibition, % at 10 µM | actives 2% (n = 360,000); in the data active = inhibition above about 50%
# CF NFkB block = inhibitors of PAF-induced NF-kB signaling, primary screen, cell-based, GFP fluorescence, uHTS | KKLEB NF-kB-GFP reporter, GFP fluorescence overnight | inhibition, % at 5 µM | actives 0.86% (n = 360,000) | AID 588850, 2011;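 active = at least 50% inhibition at 5 µM, scaled per plate between neutral and stimulator controls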;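 note: PAF is a Pseudomonas aeruginosa culture filtrate used as stimulus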
# KKLEB cytotox = cytotoxicity in KKLEB CF airway cells, primary screen, cytotoxicity control for CF NF-kB inhibitor project, cell-based, uHTS, fluorescence assay plates | KKLEB CF airway cells viability, ATPlite luminescence, overnight; hits give low values; cells stimulated with P. aeruginosa culture filtrate | AID 602141, 2011 | actives 0.36% (n = 360,000) | activity change (cytotoxicity), % at 5 µM;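 active = corrected activity change at or below -50% at 5 µM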
# A number is an active result; n = inactive; x = no result shown.
SMILES,HIF-2a inh,Peg3 promoter,TROY signal inh,TWEAK Fn14 block,CF NFkB block,KKLEB cytotox
C[N+]1=C(/C=C/Nc2ccccc2Cl)C(C)(C)c2ccccc21,n,n,n,n,n,n
OC[C@H]1O[C@@H](n2cnc3c(NCc4ccco4)ncnc32)[C@H](O)[C@@H]1O,n,n,n,n,n,n
COc1ccc(C(=O)/C=C/C(=O)N(Cc2ccccc2OC)C(C(=O)NC2CCCCC2)c2ccncc2)c(O)c1 (configuration not stated),n,n,n,n,n,n
CC(=O)c1cccc(-c2ccnc3c2CC(C(=O)Nc2cccc(OC(F)(F)F)c2)O3)c1 (configuration not stated),n,n,n,n,n,n
CN1CCN(S(=O)(=O)c2cccc(C(=O)N(C)CC(=O)Nc3ccc(Cl)c(Cl)c3)c2)CC1,n,n,n,n,n,n
O=C(N/N=C/c1ccc(O)cc1O)c1ccc(NC(=O)C2CCCCC2)cc1,n,62.2,n,n,n,n
COc1ccc(-c2nc(-c3ccc4c(c3)OCO4)[nH]c2-c2ccc(OC)cc2)cc1,n,n,n,56,n,n
COc1ccc(C2/C(=C(/O)c3ccc4c(c3)CC(C)O4)C(=O)C(=O)N2CCCN2CCOCC2)cc1 (configuration not stated),n,n,n,n,n,n
O=c1c2cc(Br)ccc2[nH]c(=S)n1Cc1ccccc1,n,n,n,n,n,n
N=c1oc2ccccc2cc1C(=O)Nc1ccc(F)cc1,n,n,n,61.6,n,n
CCN(c1ccccc1)S(=O)(=O)c1cc(C(=O)Nc2cccc(Cl)c2)ccc1F,n,n,n,67.5,n,n
Cc1ccnc(NC(=O)c2cc3ccccc3oc2=O)c1,n,n,n,60,n,n
CC(C)C[C@@H](CO)N(Cc1ccccc1)S(=O)(=O)N(Cc1ccccc1)[C@@H](CO)CC(C)C,n,84.5,52.8,n,n,n
COc1ccc2nc(NC(=O)CN3CCN(C)CC3)sc2c1,n,n,54,n,n,n
CCC(C)NC(=O)N[C@@H](Cc1ccccc1)C(=O)O (some centres not stated),n,n,n,n,n,-85
CC(C)(C)C(=O)OCc1nc(-c2ccc(C(F)(F)F)cc2)cs1,n,n,73,n,n,n
Nc1nc2ccccc2cc1C(=O)NCCCCc1ccccc1,n,x,n,53,x,x
CCOCCCNC(=O)/C(C#N)=C/c1cc(OC)c(O)c([N+](=O)[O-])c1,n,n,n,n,n,n
FC(F)(F)c1ccc(-c2csc(-c3ccno3)n2)cc1,n,n,n,n,n,n
Cc1ccc(-c2ccc(=O)n(CCC(=O)NCCN3CCCCC3C)n2)cc1 (configuration not stated),n,n,x,87,n,n
CN(C)c1ncc(S(=O)(=O)c2ccc(Cl)cc2)c(-c2ccccc2)n1,n,n,n,n,n,n
O=c1cc(-c2ccccc2)[nH]n2cnnc12,n,n,n,n,n,n
CCOC(=O)c1cnc(-n2nc(C)cc2C)nc1Nc1ccc(O)cc1,n,n,51,n,n,n
COc1ccc(-c2coc3cc(OC)ccc3c2=O)cc1,n,n,n,n,n,n
CC1CCN(Cc2c(C(=O)N/N=C/c3ccccc3O)nnn2-c2nonc2N)CC1,n,66.3,n,n,n,n
SMILES,HIF-2a inh,Peg3 promoter,TROY signal inh,TWEAK Fn14 block,CF NFkB block,KKLEB cytotox
CC(=O)C1=C(O)C(=O)N(CCC(=O)O)C1c1ccccc1Cl (configuration not stated),n,n,n,59,n,n
Cc1nc(Nc2ccc(C(=O)O)cc2)nc(Nc2ccc(C(=O)O)cc2)c1[N+](=O)[O-],n,n,n,n,n,n
Cc1ccc(N2CC(C(=O)OCC(=O)Nc3ccccc3C)CC2=O)cc1 (configuration not stated),n,n,n,n,n,n
CCn1c(N)c(C(=O)NCC2CCCO2)sc1=S (configuration not stated),n,n,x,85,n,n
CC(=O)Nc1ccc2nc(NC(=O)c3ccc([N+](=O)[O-])o3)sc2c1,n,n,n,n,81.1,n
CC(=O)OC[C@@H]1CN(Cc2ccccc2)C[C@H](n2cnc3c(NCc4ccc(F)cc4)ncnc32)O1,n,n,n,n,n,n
O=C(CSc1ncccc1-c1nc2ccccc2[nH]1)NC1CC1,n,n,55,53,n,n
Cn1ccc2c(-c3cncc4ccccc34)cc3c(c21)C1CCC3C1 (configuration not stated),n,n,n,n,n,n
Cn1c(=O)c2[nH]c(SCc3cccnc3)nc2n(C)c1=S,n,n,n,n,n,n
CCCCC(=O)NNC(=O)c1c(O)c2ccccc2[nH]c1=O,n,n,n,n,n,n
Cc1ccc2nc(/C(C#N)=C\c3ccc(Oc4ccc([N+](=O)[O-])cn4)cc3)[nH]c2c1,n,n,n,n,n,n
OCCCn1c(C2CCCN2c2nc(-c3ccc(Cl)cc3)cs2)nc2cc(Cl)c(N3CCCCC3)cc21 (configuration not stated),n,72,n,n,n,n
COc1cccc(-c2nn(-c3ccccc3)cc2C(=O)n2nnc3ccccc32)c1,n,50,n,n,n,n
O=C(CCCn1c(=S)[nH]c2cc3c(cc2c1=O)OCO3)N1CCN(c2ccccc2)CC1,n,n,n,n,n,n
O=C1C(Cl)=C(Nc2ccc3cn[nH]c3c2)C(=O)c2ccccc21,95,97,n,n,94,-92
Cc1cccc(Cc2cnc(N3C(=N)SC(c4ccccc4)C3=O)s2)c1 (configuration not stated),n,n,n,n,n,n
Cc1cccc(OCC(=O)NC(=S)N2CCCc3ccccc32)c1,n,n,n,56,n,n
CCOC1=C2CN(S(=O)(=O)c3ccc(C)cc3)[C@H](c3cccc(Cl)c3)C[C@@H]2N(S(=O)(=O)c2ccccc2[N+](=O)[O-])[C@H](c2ccccc2)C1,n,n,n,n,n,n
COc1cccc2cc(C(=O)Nc3cccc(C)n3)c(=O)oc12,n,n,n,57,n,n
Cc1cc(C(=O)Nc2nc(C)c(C(=O)N(C)C)s2)ccc1[N+](=O)[O-],n,n,61.8,53.5,n,n
COc1ccc(N2CCN(C(=O)C3CCCN(S(=O)(=O)c4ccc(C)cc4)C3)CC2)cc1 (configuration not stated),n,n,n,n,n,n
O=C(O)c1ccc(COc2ccc3ccccc3c2)o1,n,n,n,n,n,n
COc1cc2nc(NC(=O)c3ccc(F)cc3Cl)sc(=O)c2cc1OC,n,n,n,64,n,n
